D2 PAM-1: HTS Assay for Positive Allosteric Modulators of the Human D2 Dopamine Receptor: Primary Screen for Potentiators; HEK293 T-REx D2, calcium flux, EC20 dopamine potentiation; potentiation, % at 10 µM; 340,000 compounds, 0.34% hits; AID 485347, 2010;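 active means potentiation over 3 SD above the plate norm, cut at about 30% in these data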; further: 0% is about no effect
Target sequence (P14416 whole entry, looked up): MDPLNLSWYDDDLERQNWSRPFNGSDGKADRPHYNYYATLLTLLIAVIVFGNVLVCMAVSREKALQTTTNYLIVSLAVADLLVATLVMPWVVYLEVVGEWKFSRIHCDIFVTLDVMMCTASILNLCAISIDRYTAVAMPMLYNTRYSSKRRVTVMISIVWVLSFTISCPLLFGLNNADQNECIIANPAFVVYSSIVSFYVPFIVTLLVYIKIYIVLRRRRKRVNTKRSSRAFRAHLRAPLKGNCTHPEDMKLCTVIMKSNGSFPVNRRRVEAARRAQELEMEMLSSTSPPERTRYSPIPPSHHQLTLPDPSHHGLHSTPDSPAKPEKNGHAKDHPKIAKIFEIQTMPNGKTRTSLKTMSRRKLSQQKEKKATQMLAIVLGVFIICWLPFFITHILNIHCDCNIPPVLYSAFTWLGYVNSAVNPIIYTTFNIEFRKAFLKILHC
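Using a no-wash calcium dye in inducible, force-coupled HEK293 Trex cells expressing D2, we tracked fluorescence each second for 180 s after compound, then for 180 s after EC20 dopamine to detect augmented signalling.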
D2 ag-1: HTS Assay for Allosteric Agonists of the Human D2 Dopamine Receptor: Primary Screen for Agonists; activation, % at 2 µM; D(2) dopamine receptor (Homo sapiens), P14416; HEK293 T-REx D2 cells, calcium flux agonist mode; 340,000 compounds, 0.53% hits;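 active means activation over 3 SD above normal in the single-dose calcium agonist read, cut at about 30% in these data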; further: 0% is about no effect
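HEK293 Trex D2 cells, tetracycline-induced, o/n 30 C 5% CO2; no-wash Ca dye, RT 30–90 min; 10-cycle baseline, 23 nl cpd added, kinetic Ca read 180 s; agonist hits = positive Ca response.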
D2 ag-2: Beta-Arrestin HTS for Positive Allosteric Modulators of the Human D2 Dopamine Receptor: Agonists | DiscoveRx PathHunter D2 beta-arrestin, luminescence, 90 min; 100% = 57 uM dopamine signal | 360,000 compounds, 0.084% hits | activation, % (concentration not given with the values) | D(2) dopamine receptor (Homo sapiens), P14416; in the data active means activation above about 40%; inconclusive means between about 15% and that limit
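DiscoveRx PathHunter D2 beta-arrestin cells (2,100/well) attached overnight, then compound-stimulated 90 min at 37 C in HBSS/10 mM HEPES/0.1% Tween-20 buffer; beta-galactosidase complementation read by luminescence after 1 h at ambient temperature. Dopamine 57 uM final (EC100) as control.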
D2 antag: HTS Assay for Allosteric Antagonists of the Human D2 Dopamine Receptor: Primary Screen for Antagonists; HEK293 TREx D2 cells, calcium flux, dopamine EC80; 340,000 compounds, 2% hits; D(2) dopamine receptor (Homo sapiens), P14416; inhibition, % at 10 µM; in the data active means inhibition above about 30%; inactive means below that, where a call was filed; further: 0% is about no effect
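Cells plated overnight at 30 C with tetracycline; no-wash calcium dye, 30–90 min RT; 10 s baseline; compound pinned; 180 s read; EC80 dopamine added; another 180 s read.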
D2 PAM-2: Beta-Arrestin HTS for Positive Allosteric Modulators of the Human D2 Dopamine Receptor: Potentiators | D(2) dopamine receptor (Homo sapiens), P14416 | DiscoveRx D2 beta-arrestin cells, luminescence, 90 min; 100% = 57 uM dopamine signal | potentiation, % (no concentration beside the values) | 360,000 compounds, 0.23% hits | AID 624464, 2012; in the data active means potentiation above about 50%; inconclusive means mostly about 30% to 49%
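PathHunter D2 cells, attached overnight at 37 deg C, received compound in DMSO plus dopamine at EC20 (50 nM final) for 90 min at 37 deg C. Beta-arrestin recruitment was read as luminescence after 1 h with detection reagent at ambient temperature.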
D3 ag: qHTS of D3 Dopamine Receptor Agonist: D3 Dopamine Receptor B-arrestin Agonist Confirmatory Assay. 2,300 compounds, 4% hits. shares compounds with D2 ag-1. AID 720506, 2013. Potency, µM (top dose mostly 76.9 µM), for the others: at the highest dose activation, hits mostly activators. DiscoveRx D3 beta-arrestin cells, luminescence, 90 min;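 further: potency means the concentration at half of the fitted maximal effect; 100% = dopamine control response; nearly all actives have a fitted effect of over 70% in size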
D2 ag-3: qHTS of D3 Dopamine Receptor Agonist: D2 Dopamine Receptor B-arrestin Agonist Counterscreen | shares compounds with D2 ag-1 | DiscoveRx PathHunter D2 beta-arrestin, luminescence, 90 min; response scale: percent relative to full dopamine signal | Potency, µM (highest dose often 76.9 µM), inactives show at the highest dose activation, actives largely listed as activators | 2,300 compounds, 5.9% hits | AID 720507, 2013; further: potency means the concentration at half of the fitted maximal effect; % of control where 0% means no effect; nearly all actives have a fitted effect of over 70% in size
The depositor's hits bear a star; ? = inconclusive; nt = not tested or not shown; ! = repeats disagree. This is a sample that favours compounds with a hit; in the whole collection about 2.4% have one here. Unless noted, the call rests on the fitted dose curve; in most records, active means well fitted activation curve with a large enough effect; inconclusive means small, poorly fitted or top-dose-only effect; inactive means flat fitted curve, though single readings scatter.

SMILES	D2 PAM-1	D2 ag-1	D2 ag-2	D2 antag	D2 PAM-2	D3 ag	D2 ag-3
c1cnc(N2CCN(Cc3ccc4c(c3)OCO4)CC2)nc1	-26	80*	41*!	89*	62*!	?	0.05µM*
c1ccc(-c2noc(CSc3nc4ccccc4o3)n2)cc1	-5	-1	1	-3	-7	nt	nt
COc1ccc(-c2cc(=O)c3cc(C)ccc3[nH]2)cc1	-9	0	-4	14	-21	nt	nt
O=c1c2cnn(-c3ccccc3)c2ncn1CCc1ccccc1	-19	65*	0	6	9	-3%	-2%
COc1ccc(C(=O)C2CCCN(Cc3cn[nH]c3-c3ccc(F)cc3)C2)cc1OC (stereo not given)	4	0	2	6	-19	nt	nt
Cc1ccc(NC(=O)Cn2cc3c(n2)CCCCC3)cc1	6	-1	nt	nt	nt	nt	nt
O=C(c1ccco1)N1CCN(C(=O)C2CCN(S(=O)(=O)c3cccs3)CC2)CC1	-11	1	-5	-1	-13	0%	1%
O=S(=O)(NCC1CCCN(Cc2ccccc2O)C1)c1cccc2cccnc12 (stereo not given)	-21	49*	-3	18	-36	-6%	0%
COc1ccc(N2CCN(Cc3nc(N)nc(N4CCCc5ccccc54)n3)CC2)cc1	-12	49*	4	7	-9	4%	14%
O=[N+]([O-])c1ccc(NN=Cc2ccccc2O)nc1	nt	nt	-3	nt	-13	nt	nt
CCCN1CCc2c(sc(NC(=S)NC(=O)c3ccccc3)c2C#N)C1	-15	77*	14	78*	17	7%	13%
O=C(CCN1CCN(c2ccccn2)CC1)Nc1ccc(F)cc1	-24	69*	12	67*	-17	?	29%
COc1ccc(S(=O)(=O)N2CCC(N3CCN(c4ccccc4)CC3)CC2)cc1	-12	74*	nt	61*	nt	20%	?
COc1cccc2c(C)cc3nnc(SCC(=O)Nc4ccc(C)cc4)n3c12	-16	-2	nt	nt	nt	nt	nt
Cc1ccc(O)c(NC(=S)NC(=O)Cc2ccc(Cl)cc2)c1	nt	nt	2	nt	-6	-7%	-2%
COc1cc(OC)c2c(-c3ccccc3)cc(=O)oc2c1C(CCN1CCN(c2ccccc2)CC1)c1ccc(N(C)C)cc1 (stereo not given)	nt	nt	4	nt	-19	-6%	19%
CC(OC(=O)c1cccs1)C(=O)NCc1cccs1 (stereo not given)	2	0	2	-8	1	nt	nt
COc1ccc(C2=NOC3(CC(=O)N(c4ccc5ccccc5c4)C3=O)C2)c(OC)c1 (stereo not given)	3	6	1	14	5	5%	1%
Cn1c(CCN2CCN(c3ccccn3)CC2)nc2cc(NS(=O)(=O)c3ccccc3)ccc21	nt	nt	13	nt	-25	?	?
Cc1cnc(CN2CCCC(C(=O)c3ccc4c5c(cccc35)CC4)C2)[nH]1 (stereo not given)	-32	-1	-4	7	-16	nt	nt
O=C(Nc1cc(=O)c2ccccc2o1)N1CCCCC1	9	2	-1	17	-13	nt	nt
OC(COCc1ccccc1)CN1CCN(c2ccccc2)CC1 (stereo not given)	-32	86*	14	86*	-4	?	?
COCC(=O)Nc1nnc(-c2ccc(C(C)(C)C)cc2)s1	7	2	-10	-2	-10	16%	0%
Cc1cc(OC(C)C(=O)N2C[C@H]3C[C@@H](C2)c2cccc(=O)n2C3)c2c(C)c(C)c(=O)oc2c1 (stereo not given in full)	2	41*	-4	-1	-6	-7%	-5%
Cc1ccc2[nH]c(=O)c3cc(C(=O)N(C)Cc4ccco4)sc3c2c1	-12	82*	-6	-11	-1	-3%	-3%
SMILES	D2 PAM-1	D2 ag-1	D2 ag-2	D2 antag	D2 PAM-2	D3 ag	D2 ag-3
Cc1ccc(NC(=O)N2CCN(C/C=C/c3ccccc3)CC2)cc1	0	1	-2	-9	-3	nt	nt
COc1cc2cc(CNc3ccccc3)c(=O)n(CC(=O)Nc3cc(C)cc(C)c3)c2cc1OC	-1	3	nt	nt	nt	nt	nt
Cc1cc(C(=O)O[C@H]2[C@H](Cc3ccccc3)NS(=O)(=O)[C@H]3C[C@@H]4C=C[C@]23O4)ccc1[N+](=O)[O-]	-6	0	-4	1	-8	-8%	-3%
O=C(CN1C(=O)C(=O)c2ccccc21)c1ccccc1	-4	-2	-17	3	-5	nt	nt
CC(=O)Nc1ccc(Nc2c3c4c(cccc4n(C)c2=O)C(=O)c2ccccc2-3)cc1	14	8	-3	3	-5	nt	nt
COc1cc(C(=O)n2nc(-c3ccco3)nc2NCc2ccc(Cl)cc2)cc(OC)c1OC	8	0	nt	nt	nt	nt	nt
Cc1cc(C)cc(NC(=O)N2CCC(CN3CCc4ccccc4C3)CC2)c1	-13	nt	nt	nt	nt	nt	nt
CCOC(=O)C1CCN(Cc2cnc(Oc3ccc(N)cc3)s2)CC1	-31	76*	?	67*	17	3%	?
CC(=O)c1cccc(Nc2cc(C)nc3nc(-c4ccccc4C)nn23)c1	-3	1	nt	nt	nt	nt	nt
COc1ccc(OC)c(CNc2ccc([N+](=O)[O-])cc2C)c1	-26	57*	-1	8	-1	-12%	3%
COc1ccc(-n2c(SCC(=O)Nc3cccc(C)c3C)nc3c([nH]c4ccccc43)c2=O)cc1	9	0	nt	nt	nt	nt	nt
O=C(c1cccc2ccccc12)N1CCC(N2CCN(c3ccccc3)CC2)CC1	-22	77*	7	75*	16	1.4µM*	?
Cc1ccc(S(=O)(=O)N2CCCC2CNC(=O)C(=O)NC2CC2)cc1 (stereo not given)	-11	34*	1	7	2	1%	-2%
COc1ccc(CCNC(=O)CCCCn2c(=O)c3ccccc3n(Cc3ccc(Cl)cc3)c2=O)cc1OC	11	0	nt	nt	nt	nt	nt
CC(C)c1ccc(Nc2ncnc3onc(-c4ccc(F)cc4)c23)cc1	-24	nt	nt	nt	nt	nt	nt
COc1ccc2nc(N(CCN(C)C)C(=O)/C=C/c3cccs3)sc2c1	-8	0	-1	1	-19	nt	nt
